# Numbering of substitutions follows the chain as printed.
# Key:
# Assay in all cases: yeast three-hybrid, YBZ-1, SC-Leu-His + 0.5 mM 3-AT, 4 days
# Details in all cases: tags: N-Gal4 AD-HA kept; label: inside an RPR1-promoter hybrid RNA with tandem MS2 sites; ssRNA
# PUM1 PUF domain R6-CYL = target: T1, PUM1 PUF domain R6-CYL (Homo sapiens, UniProt Q14671 828-1176, N1043C;Q1047L)
# T1 sequence: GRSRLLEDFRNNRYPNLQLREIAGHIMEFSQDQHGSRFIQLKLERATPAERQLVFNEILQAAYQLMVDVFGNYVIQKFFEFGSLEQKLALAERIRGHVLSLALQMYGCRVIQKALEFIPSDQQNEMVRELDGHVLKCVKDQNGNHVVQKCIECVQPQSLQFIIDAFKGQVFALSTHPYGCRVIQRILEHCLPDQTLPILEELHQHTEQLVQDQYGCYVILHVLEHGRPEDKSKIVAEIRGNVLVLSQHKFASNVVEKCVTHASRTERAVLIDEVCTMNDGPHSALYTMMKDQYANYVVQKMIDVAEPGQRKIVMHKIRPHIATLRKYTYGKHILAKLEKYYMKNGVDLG
# Summary of the method: (§1)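 Each repeat of the Pumilio-1 PUF domain was randomized at its three base-contacting residues, and these libraries were co-expressed from a centromeric plasmid with matching RNA elements in strain YBZ-1. After four days on SC-Leu (input) or SC-Leu-His + 0.5 mM 3-AT (selection), the repeat regions were PCR-amplified and Illumina-sequenced. The interaction score compares variant frequency between input and selection as a log change, computed in log2 with a pseudocount of 1 for absent variants.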
# PUM1 PUF domain R7-RVI = PUM1 PUF domain R7-RVI (Homo sapiens, UniProt Q14671 828-1176, S1079R;N1080V;E1083I)
# Summary of the method: as §1
# PUM1 PUF domain R4-INC = PUM1 PUF domain R4-INC (Homo sapiens, UniProt Q14671 828-1176, N971I;H972N;Q975C)
# Summary of the method: as §1
# PUM1 PUF domain R4-RHV = PUM1 PUF domain R4-RHV (Homo sapiens, UniProt Q14671 828-1176, N971R;Q975V)
# Summary of the method: as §1
# PUM1 PUF domain R4-FGS = PUM1 PUF domain R4-FGS (Homo sapiens, UniProt Q14671 828-1176, N971F;H972G;Q975S)
# Summary of the method: as §1
# PUM1 PUF domain R6-MWE = target: T2, PUM1 PUF domain R6-MWE (Homo sapiens, UniProt Q14671 828-1176, N1043M;Y1044W;Q1047E)
# T2 sequence: T1 sequence with C216M, Y217W, L220E
# Summary of the method: as §1
# PUM1 PUF domain R1-RYE = PUM1 PUF domain R1-RYE (Homo sapiens, UniProt Q14671 828-1176, S863R;R864Y;Q867E)
# Summary of the method: as §1
# PUM1 PUF domain R1-RGQ = PUM1 PUF domain R1-RGQ (Homo sapiens, UniProt Q14671 828-1176, S863R;R864G)
# Summary of the method: as §1
# PUM1 PUF domain R5-KLC = PUM1 PUF domain R5-KLC (Homo sapiens, UniProt Q14671 828-1176, C1007K;R1008L;Q1011C)
# Summary of the method: as §1
# PUM1 PUF domain R5-LWR = PUM1 PUF domain R5-LWR (Homo sapiens, UniProt Q14671 828-1176, C1007L;R1008W;Q1011R)
# Summary of the method: as §1
# PUM1 PUF domain R5-GKC = PUM1 PUF domain R5-GKC (Homo sapiens, UniProt Q14671 828-1176, C1007G;R1008K;Q1011C)
# Summary of the method: as §1
# PUM1 PUF domain R3-DFA = PUM1 PUF domain R3-DFA (Homo sapiens, UniProt Q14671 828-1176, C935D;R936F;Q939A)
# Summary of the method: as §1
# PUM1 PUF domain R5-GFI = PUM1 PUF domain R5-GFI (Homo sapiens, UniProt Q14671 828-1176, C1007G;R1008F;Q1011I)
# Summary of the method: as §1
# PUM1 PUF domain R6-NRR = target: T3, PUM1 PUF domain R6-NRR (Homo sapiens, UniProt Q14671 828-1176, Y1044R;Q1047R)
# T3 sequence: T1 sequence with C216N, Y217R, L220R
# Summary of the method: as §1
# PUM1 PUF domain R5-LWG = PUM1 PUF domain R5-LWG (Homo sapiens, UniProt Q14671 828-1176, C1007L;R1008W;Q1011G)
# Summary of the method: as §1
# PUM1 PUF domain R1-KDR = PUM1 PUF domain R1-KDR (Homo sapiens, UniProt Q14671 828-1176, S863K;R864D;Q867R)
# Summary of the method: as §1
# PUM1 PUF domain R8-YWK = PUM1 PUF domain R8-YWK (Homo sapiens, UniProt Q14671 828-1176, N1122Y;Y1123W;Q1126K)
# Summary of the method: as §1
# PUM1 PUF domain R3-FSE = PUM1 PUF domain R3-FSE (Homo sapiens, UniProt Q14671 828-1176, C935F;R936S;Q939E)
# Summary of the method: as §1
# PUM1 PUF domain R3-MWS = PUM1 PUF domain R3-MWS (Homo sapiens, UniProt Q14671 828-1176, C935M;R936W;Q939S)
# Summary of the method: as §1
# PUM1 PUF domain R5-NSD = PUM1 PUF domain R5-NSD (Homo sapiens, UniProt Q14671 828-1176, C1007N;R1008S;Q1011D)
# Summary of the method: as §1
sequence,measurement,setting,value
GGCUAGAACUAGUGGAUCCCCCGGCGCCCGGCGGCUCGAGCCCGGGUAAGUGAAAAUAGUCUGCAUGCCGCCGGGCGCCAUGCCUGCAGGUCGACUCUAGAAAACAUG,binding signal,PUM1 PUF domain R6-CYL,5.18 log2 enrichment (interaction score)
GGCUAGAACUAGUGGAUCCCCCGGCGCCCGGCGGCUCGAGCCCGGGUAAGUUUAAAUAGUCUGCAUGCCGCCGGGCGCCAUGCCUGCAGGUCGACUCUAGAAAACAUG,binding signal,PUM1 PUF domain R7-RVI,2.39 log2 enrichment (interaction score)
GGCUAGAACUAGUGGAUCCCCCGGCGCCCGGCGGCUCGAGCCCGGGUAAGUGUAUAUAGUCUGCAUGCCGCCGGGCGCCAUGCCUGCAGGUCGACUCUAGAAAACAUG,binding signal,PUM1 PUF domain R4-INC,4.14 log2 enrichment (interaction score)
same,binding signal,PUM1 PUF domain R4-RHV,4.8 log2 enrichment (interaction score)
same,binding signal,PUM1 PUF domain R4-FGS,2.78 log2 enrichment (interaction score)
GGCUAGAACUAGUGGAUCCCCCGGCGCCCGGCGGCUCGAGCCCGGGUAAGUGGAAAUAGUCUGCAUGCCGCCGGGCGCCAUGCCUGCAGGUCGACUCUAGAAAACAUG,binding signal,PUM1 PUF domain R6-MWE,4.52 log2 enrichment (interaction score)
GGCUAGAACUAGUGGAUCCCCCGGCGCCCGGCGGCUCGAGCCCGGGUAAGUGUACAUAGUCUGCAUGCCGCCGGGCGCCAUGCCUGCAGGUCGACUCUAGAAAACAUG,binding signal,PUM1 PUF domain R4-RHV,2.18 log2 enrichment (interaction score)
same,binding signal,PUM1 PUF domain R4-FGS,2.32 log2 enrichment (interaction score)
GGCUAGAACUAGUGGAUCCCCCGGCGCCCGGCGGCUCGAGCCCGGGUAAGUGUAAAUUGUCUGCAUGCCGCCGGGCGCCAUGCCUGCAGGUCGACUCUAGAAAACAUG,binding signal,PUM1 PUF domain R1-RYE,2.61 log2 enrichment (interaction score)
same,binding signal,PUM1 PUF domain R1-RGQ,2.29 log2 enrichment (interaction score)
GGCUAGAACUAGUGGAUCCCCCGGCGCCCGGCGGCUCGAGCCCGGGUAAGUGUCAAUAGUCUGCAUGCCGCCGGGCGCCAUGCCUGCAGGUCGACUCUAGAAAACAUG,binding signal,PUM1 PUF domain R5-KLC,2.5 log2 enrichment (interaction score)
same,binding signal,PUM1 PUF domain R5-LWR,3.23 log2 enrichment (interaction score)
same,binding signal,PUM1 PUF domain R5-GKC,2.56 log2 enrichment (interaction score)
GGCUAGAACUAGUGGAUCCCCCGGCGCCCGGCGGCUCGAGCCCGGGUAAGUGUAAAUAGUCUGCAUGCCGCCGGGCGCCAUGCCUGCAGGUCGACUCUAGAAAACAUG,binding signal,PUM1 PUF domain R5-GKC,0.78 log2 enrichment (interaction score)
same,binding signal,PUM1 PUF domain R3-DFA,6.17 log2 enrichment (interaction score)
same,binding signal,PUM1 PUF domain R5-GFI,6.14 log2 enrichment (interaction score)
same,binding signal,PUM1 PUF domain R6-NRR,4.3 log2 enrichment (interaction score)
same,binding signal,PUM1 PUF domain R5-LWG,2.19 log2 enrichment (interaction score)
same,binding signal,PUM1 PUF domain R4-RHV,2.5 log2 enrichment (interaction score)
same,binding signal,PUM1 PUF domain R4-FGS,0.95 log2 enrichment (interaction score)
GGCUAGAACUAGUGGAUCCCCCGGCGCCCGGCGGCUCGAGCCCGGGUAAGUGUAAAUCGUCUGCAUGCCGCCGGGCGCCAUGCCUGCAGGUCGACUCUAGAAAACAUG,binding signal,PUM1 PUF domain R1-RYE,1.44 log2 enrichment (interaction score)
same,binding signal,PUM1 PUF domain R1-KDR,3.98 log2 enrichment (interaction score)
GGCUAGAACUAGUGGAUCCCCCGGCGCCCGGCGGCUCGAGCCCGGGUAAGUGCAAAUAGUCUGCAUGCCGCCGGGCGCCAUGCCUGCAGGUCGACUCUAGAAAACAUG,binding signal,PUM1 PUF domain R6-NRR,4.48 log2 enrichment (interaction score)
GGCUAGAACUAGUGGAUCCCCCGGCGCCCGGCGGCUCGAGCCCGGGUAAGCGUAAAUAGUCUGCAUGCCGCCGGGCGCCAUGCCUGCAGGUCGACUCUAGAAAACAUG,binding signal,PUM1 PUF domain R8-YWK,2.04 log2 enrichment (interaction score)
GGCUAGAACUAGUGGAUCCCCCGGCGCCCGGCGGCUCGAGCCCGGGUAAGUGUAAGUAGUCUGCAUGCCGCCGGGCGCCAUGCCUGCAGGUCGACUCUAGAAAACAUG,binding signal,PUM1 PUF domain R3-FSE,3.22 log2 enrichment (interaction score)
same,binding signal,PUM1 PUF domain R3-MWS,5.62 log2 enrichment (interaction score)
GGCUAGAACUAGUGGAUCCCCCGGCGCCCGGCGGCUCGAGCCCGGGUAAGUGUUAAUAGUCUGCAUGCCGCCGGGCGCCAUGCCUGCAGGUCGACUCUAGAAAACAUG,binding signal,PUM1 PUF domain R5-NSD,4.22 log2 enrichment (interaction score)
same,binding signal,PUM1 PUF domain R5-LWG,3.88 log2 enrichment (interaction score)

# From PMC8384837, “Expanding the binding specificity for RNA recognition by a PUF domain”
